# Compound activity: PubChem, National Center for Advancing Translational Sciences (NCATS)
# In the library only some 13% were active in any assay of this set; here they are far more common.
# HCMV antiviral – inhibitors of human cytomegalovirus | 410,000 compounds, 4.5% hits | activity change, negative = inhibition, % at 57.5 µM | HFF cells, HCMV-luciferase reporter, 72 h; stronger effect = lower value; in the data active means activity change below about -60%; inconclusive means no clear call, values can overlap the other calls; inactive means above about -39%
#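 Screen run at 2 compound doses on HFFs infected with reporter HCMV, MOI 1 PFU/cell. Luciferase activity from cell lysates at 72 h post infection gave inhibition relative to buffer-only and Salinomycin wells.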
# HCV inh – blocks hepatitis C virus; Huh7.5.1 HCVcc-Cre infection, luciferase reporter, 44 h; Potency, µM (titrated, usually from 41.8 µM), for the others: at the top dose activity change, negative = inhibition, usual class: inhibitors; AID 651820; 340,000 compounds, 3.4% hits; further: potency means the concentration at half of the fitted maximal effect
#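 Cells (1,000/well) were plated 4 h before compound, then infected with HCVcc-Cre virus (~0.5 moi). After 44 h further culture, infection was read as luciferase luminescence following a 15 min substrate incubation at room temperature.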
# Pf growth 48h – inhibits P. falciparum growth in the first generation, 48 h; P. falciparum luciferase growth in erythrocytes, 48 h; Potency, µM (series often up to 28.7 µM), for the others: at the top dose activity change, negative = inhibition, hits mostly inhibitors; 310,000 compounds, 5.9% hits; AID 504832; further: potency means the concentration at half of the fitted maximal effect
#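 A one-generation exposure of luciferase-tagged malaria parasites in RPMI 1640/Albumax erythrocyte culture, 37 C and 5% CO2. Inhibition is inferred from decreased luminescence after adding detection reagent.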
# Pf growth 96h – P. falciparum growth inhibition at 96 hour, primary screen for plastid delayed-death inhibitors; Potency, µM (doses to about 28.7 µM), for inactives: at the top dose activity change, negative = inhibition, actives largely listed as inhibitors; P. falciparum luciferase reporter growth, 96 h; AID 504834; 320,000 compounds, 6.9% hits; further: potency means the concentration at half of the fitted maximal effect
#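 Two-generation exposure (96 h) targets delayed-death phenotype. Reporter parasites carrying integrated firefly luciferase, in red cells at 2% hematocrit and 0.05% parasitemia final, kept at 37 C, 5% CO2; luminescence loss indicates inhibition.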
# Numbers without * were called inactive; i = inactive; ? = inconclusive; . = no result given. Unless noted, the call rests on the fitted dose curve; in most records, active means well fitted inhibition curve with a large enough effect; inconclusive means small, poorly fitted or top-dose-only effect, or another doubt; inactive means no such curve, though single readings can be large or run the other way. On the % scale 0 is the no-effect control and ±100 the full control effect.
SMILES,HCMV antiviral,HCV inh,Pf growth 48h,Pf growth 96h
COc1cc(O)c(C(CCN2CCCCC2)c2cc(OC)c(OC)c(OC)c2)c(OC)c1 (stereo not drawn),25,?,0.74µM*,1.9µM*
CC(C)(C)N=C1NN=C(c2ccc(Cl)cc2)CS1,?,10µM*,-58%,-71%
COc1ccc(N(CC(=O)NCCc2cccc(C)c2)S(=O)(=O)c2c(C)noc2C)cc1,-19,-20%,?,2.6µM*
COc1ccc(/C=C/C(=O)C2CC2)cc1Cn1nc(C)c([N+](=O)[O-])c1C,?,?,0%,18%
Cn1c(CNC(=O)CSc2n[nH]c(-c3ccccc3)n2)nc2ccccc21,-8,.,.,.
COc1ccc(-c2c3c(=O)n(C)c(=O)n(C)c3c3c(-c4ccccc4)nc4ccccc4n23)cc1,25,.,.,.
S=C(NCc1ccc(Cl)cc1)NCc1ccccn1,-6,-26%,-4%,i
CCCCCn1c(=O)[nH]c2cc(C(=O)N3CCN(c4cccc(C)c4)C(C)C3)ccc2c1=O (stereo not drawn),-28,.,.,.
CCN1C(C(=O)c2ccccc2)=C(OC(=O)c2ccc(OC)cc2)c2ccccc2S1(=O)=O,-68*,.,.,.
Nc1cccc(Nc2nc(OC(C(F)(F)F)C(F)(F)F)nc(OC(C(F)(F)F)C(F)(F)F)n2)c1,-107*,?,?,?
COc1ccc(N(C(=O)c2snc(C(N)=O)c2N)C(C(=O)NC2CCCC2)c2ccc(OC)c(OC)c2)cc1 (stereo not drawn),-13,-29%,?,7%
CCCCCNCc1ccc(Cl)cc1,?,11%,5%,105%
COc1ccc(C(=O)N2CC(=O)Nc3ccc(F)cc3C2c2ccc(F)cc2)c(OC)c1 (stereo not drawn),3,.,.,.
CC(C)N1CCC(C)(C(=O)Nc2cccc3c2CCCC3)C1 (stereo not drawn),11,.,.,.
C1=C(c2c[nH]c3ccccc23)CCN(Cc2ccccc2)C1,-97*,?,?,-22%
COc1ccc(C(=O)c2cn(Cc3cccc(C)c3)c3cc4c(cc3c2=O)OCCO4)cc1OC,-3,.,.,.
Cc1ccc(-c2cc(C(=O)Nc3ccc(S(=O)(=O)Nc4cc(C)on4)cc3)c3ccccc3n2)c(C)c1,28,4%,?,7.4µM*
CCCCNC(=O)CNC(=O)c1nn(-c2ccc(OC)c(OC)c2)c(=O)c2ccccc12,-13,.,.,.
Cn1cc(C(=O)c2ccc(Cl)cc2Cl)cc1C(=O)N/N=C(\N)COc1ccc(F)cc1,-4,10µM*,?,.
O=C1c2ccccc2C(=O)c2c1ccc(O)c2O,18,16%,-4%,16%
Nc1nc(SCc2ccc(Br)cc2)c2ncn(C3OC(CO)C(O)C3O)c2n1 (stereo not drawn),-61*,-13%,.,.
S=C(Nc1ccccc1)N1CCCCC1,-4,-9%,39%,1%
COc1ccccc1NC(=O)CSc1nc2ccccc2c(=O)n1CCC(=O)NC1CCCCC1,11,.,.,.
Cc1ccc(CNC(=O)N2CCC(CN3CCC(C)CC3)CC2)cc1,13,.,.,.
S=C(Nc1cccnc1)N1CCc2ccccc21,41,17%,10%,5.2µM*
SMILES,HCMV antiviral,HCV inh,Pf growth 48h,Pf growth 96h
O=c1c(C=NCCCn2ccnc2)c(-c2ccccc2)[nH]n1-c1nc2ccccc2s1,209,-12%,10µM*,.
COc1ccc(/C=C/c2c(-c3ccc(OC)cc3)sc3cc(OC)c(OC)cc23)cc1,-10,2.5µM*,.,.
CCn1nc(C)c(NC(=O)/C=C/c2ccc(OC)c(COc3ccc(Cl)cc3Br)c2)c1C,-64*,?,-8%,-23%
CC(C)Nc1nc(NC(C)C)nc(N(C)n2cnnc2)n1,36,3%,12%,-23%
O=C(Nc1ccc(F)cc1)N(CCCN1CCOCC1)Cc1cc2cc3c(cc2[nH]c1=O)OCO3,-1,1%,13µM*,-23%
Cc1nc(N2CCN(C)CC2)c2sc(=S)n(-c3ccccc3)c2n1,-2,-16%,2%,-28%
Cc1ccc2nc(NNC(=O)c3ccc(S(=O)(=O)N4CCc5ccccc5C4)cc3)sc2c1,-99*,2.5µM*,1.9µM*,2.9µM*
O=C(CN1CCOCC1)Nc1nc(-c2ccc3c(c2)CCN3S(=O)(=O)c2ccccc2)cs1,-88*,3.5µM*,2.1µM*,.
CC1Cc2cc(S(=O)(=O)NCc3ccc(Cl)cc3)ccc2N1C(=O)C1CCC1 (stereo not drawn),-20,.,.,.
O=C(O)c1cccnc1Nc1ccc(Cl)cc1,-72*,5%,11%,?
Cc1ccc(-c2csc3nc(SCC(N)=O)n(Cc4ccccc4)c(=O)c23)cc1,-28,?,13µM*,10%
Fc1ccccc1-c1noc2nc(Oc3cccc(N4CCOCC4)c3)ccc12,-29,.,.,.
CCOc1ccc(CNC(=O)CCS(=O)(=O)Cc2ccccc2C)cc1OC,?,14%,?,9.3µM*
CCOCCCn1c(C)nc2c(c1=O)c1nc3ccccc3nc1n2-c1ccc2c(c1)OCCO2,.,-11%,5.2µM*,?
CCC(C)NC(=O)Cn1nc(Cc2ccncc2)c2ccccc2c1=O (stereo not drawn),3,8%,-9%,6.6µM*
NC(Cc1ccccc1)c1csc(NC(=O)c2cccc(OC(F)(F)F)c2)n1 (stereo not drawn),-101*,.,.,.
Cc1cc(C(=O)Nc2cccc(NC(=O)c3ccco3)c2)ccc1[N+](=O)[O-],-82*,?,-3%,?
COc1ccc(CC(=O)NCCc2sc(-c3cccc(F)c3)nc2C)cc1,-3,.,.,.
Cc1cc(C)n(-c2nc(N(C)C)nc(N3CCOCC3)n2)n1,?,10%,.,-9%
O=C(c1cnn2c(C(F)(F)F)cc(-c3ccc4c(c3)OCO4)nc12)N1CCCCC1,-20,?,0%,8.3µM*
O=C(Nc1cccc(C(F)(F)F)c1)c1cnn(-c2cccc(F)c2)c1C1CCNCC1,-77*,.,.,.
COc1ccc(C(=S)N(C)C)cc1OC,29,21%,15%,8.3µM*
O=C1OC2(c3ccccc31)c1cc(I)c(O)c(I)c1Oc1c2cc(I)c(O)c1I,.,9%,13µM*,8.3µM*
CCn1c(=O)c2cc(C(=O)N3CCN(C)CC3)sc2c2ccccc21,-18,?,-1%,-13%
CCOc1ccc(/C=C/c2nc3ccccc3n2S(=O)(=O)c2cccc(Cl)c2)cc1,-80*,.,.,.
CN(Cc1cnc2nc(N)nc(N)c2n1)c1ccc(C(=O)N[C@@H](CCC(=O)O)C(=O)O)cc1,-99*,?,0.043µM*,1.7µM*
C[C@H]1CN([C@@H](C)CO)C(=O)c2c(c3ccccc3n2C)-c2ccccc2CO[C@H]1CN(C)C(=O)Nc1cccc(F)c1,-29,.,.,.
